Laboratory results from PubChem BioAssay AID588592 (Sanford-Burnham Center for Chemical Genomics, 2011).
The list shows a part of the results. Values without a mark were called inactive. No rule for the calls is given here.

Experiment: fluorescence interference of Apaf-1 activator hits, dose response, artefact control for Apaf-1 activator project (AID 588592)
Conditions: fluorescence interference counterscreen, Apaf-1 activator assay

| SMILES | EC50 [µM] |
| --- | --- |
| CCN(CC)CCOc1ccc2c(c1)C(=NNC(=O)c1ccccn1)c1cc(OCCN(CC)CC)ccc1-2 | > 100 |
| C=CC1=C(C(=O)O)N2C(=O)[C@@H](NC(=O)/C(=N/OCC(=O)O)c3csc(N)n3)[C@H]2SC1 | > 100 |
| C=C(C)C(=O)Nc1cccc(C2=NOC3(C2)C[C@H](C(N)=O)N(C(=O)C(c2ccccc2)c2ccccc2)C3)c1 (some centres undefined) | > 100 |
| C=CC1=C(C(=O)O)N2C(=O)[C@@H](NC(=O)/C(=N\OCC(=O)O)c3csc(N)n3)[C@H]2SC1 | > 100 |
